Laboratory results as given in PubChem BioAssay AID1259240 (Keith Lab, Institute of Cancer Science, University of …, 2017).
The source made the active and inactive calls. Cut-off read from the data, not from the text of the source: active = fold change mostly below about -2 (no sharp cut-off); inactive = mostly above about -1.8.

Test: modulation of TERT promoter-driven luciferase – cell-based, luciferase reporter, human, primary screen (AID 1259240)
Conditions: A2780 TERT promoter luciferase reporter, 16 h; at 20 µM, fold versus average of vehicle-only wells

Fold change, inactive:
CSc1nsc(SC)c1C(=O)NCCNS(=O)(=O)c1ccc(C)cc1 -1.37, COCCn1c(SCC(=O)Nc2cc(C)on2)nc2c(c1=O)SC(C)C2 (stereo not drawn) -1.21, Cc1[nH]nc2c1C(c1ccc(O)cc1)NC2=O (stereo not drawn) -1.14, Nc1nc(SCC(=O)NCCCN2CCOCC2)nc2sc3c(c12)CCC3 -1.53, Cc1noc(C(=O)N2CCN(c3ccccc3)CC2)c1Cl -1.23, CN1C(=O)C2ON(c3ccc(Cl)cc3)C(c3cccs3)C2C1=O (stereo not drawn) -1.37, COc1ccc(CCn2c(=O)c3cccnc3n(CC#N)c2=O)cc1OC 1.04, C=CCN1CN=C(NS(=O)(=O)c2ccc(C)cc2)NC1 -1.75, CCN1CCN(C(=O)CN2C(=O)COc3ccc(S(=O)(=O)N4CCC(C)CC4)cc32)CC1 1.16, COc1cc(OC)c(-c2nc(-c3cccnc3)no2)cc1OC 1.51, Cc1nn(-c2cc(N3CCCCC3)ccc2N)c(=O)c2ccccc12 -1.45, CCOC(=O)c1c(NC(=O)Nc2ccc(F)cc2)sc2c1CCN(C(=O)OCC)C2 -1.41, CCOc1cc2c(cc1OCC)C(c1ccc(Cl)c(Cl)c1)CC(=O)N2 (stereo not drawn) 1.29, COc1cc(-c2nc3sccn3c2Nc2ccc(OC)c(OC)c2)ccc1O -1.31, CCCCCn1c(=O)[nH]c2c(c1=O)CCC2 -1.18, COc1cccc(-c2nc(S(=O)(=O)c3ccc(C)cc3)c(N(C)C)o2)c1 -1.82, Cc1cccc(CCn2c(=O)c3ccccc3n(Cc3cc(=O)n4ccccc4n3)c2=O)c1 -1.38, COc1ccc2c(c1)/C(=c1/sc3n(c1=O)CN(c1ccc(C)c(Cl)c1)CN=3)C(=O)N2 -1.71

Fold change, active:
COc1ccc2c(c1)NC(=O)C2(O)C(F)(F)F (stereo not drawn) 2.17, COc1cc2nc(CN3C(=O)c4ccccc4C3=O)oc(=O)c2cc1OC -2.87, O=[N+]([O-])c1c(Nc2ccc(Cl)cc2)n[nH]c1-c1nnco1 -2.07, CCc1cccc(Nc2nc3ccccc3n3nnnc23)c1 -12.7

outcome, inactive:
Fc1ccc(Br)cc1C1C=C(c2cccnc2)Nc2ncnn21 (stereo not drawn)
